Screens from PubChem.
INS promoter inh: inhibitors of insulin promoter-driven GFP, primary screen, imaging, TRM-6 cells (human fetal islet line), eGFP reporter, cell count | reporter expression induced with tamoxifen | inhibition, % at 2 µM | 130,000 compounds, 0.9% hits;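 active = inhibition above the mean plus 3 SD, with well images judged a real hit on visual review, cut at about 60% in these data, passing the limit was not always enough; inconclusive = inhibition over the cutoff but images rejected on review; inactive = inhibition not above the cutoff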
HSV replic up: enhancers of HSV replication in host cells, fold increase, host cell viability | 220,000 compounds, 0.005% hits | maximum fold increase | AID 1956, 2009 | HSV replication augmentation in cells; in the data active = maximum fold increase above about 1.5; inconclusive = no clear call, values can overlap the other calls; tested in PC3 cells
HMGR II inh: inhibitors of E. faecalis class II HMGR, primary screen, biochemical, Enterococcus faecalis; HMG-CoA reductase (Enterococcus faecalis, mvaE); purified E. faecalis HMGR, NADPH absorbance 340 nm kinetic; inhibition, % at 10 µM; 190,000 compounds, 0.41% hits; AID 1066, 2008;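 active = inhibition above a set limit, the median over all tested compounds plus 3 SD, cut at about 9.5% in these data; inconclusive = no clear call, values can overlap the other calls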;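 note: enzyme runs in reverse so mevalonate oxidation gives rising NADPH absorbance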
Insulin prom up: insulin promoter activators in MIN6 cells, imaging, high-content screening, mouse beta cells. MIN6 insulin promoter-GFP reporter; stronger effect = higher value. z-score at 5 µM. 190,000 compounds, 0.3% hits. AID 1625, 2009;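 active = z-score above 3 at 5 µM with at least 500 cells counted in the well; inconclusive = wells under 500 cells, flagged as cytotoxic or low count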
Large screens that a line does not name were inactive. Compounds with a hit are over-represented: about 1.1% of the library has one in this group of screens.

COc1cc2c3nnc(-c4ccc(F)cc4)c-3cn(Cc3ccccc3F)c2cc1OC	HSV replic up inconclusive, Insulin prom up 6.3
c1ccc2nc(-c3nc4ccccc4[nH]3)ccc2c1	none
CCOC(=O)N1CCN(C(=O)C2c3cc(OC)c(OC)cc3C(=O)N3CCc4ccccc4C23)CC1 (centres undefined)	INS promoter inh 80 (no result: Insulin prom up)
O=C(COC(=O)CCc1c[nH]c2ccccc12)NC1CCS(=O)(=O)C1 (centres undefined)	HMGR II inh 15 (no result: Insulin prom up)
C=CCNC(=O)NC(=O)COC(=O)c1nc2nccc(C)n2n1	none
CCOC(=O)C1=C(N)N(c2cc(S(=O)(=O)N3CCOCC3)ccc2Cl)C(=O)C1	none
N#CCCN1CCN(CCC#N)CC1	none
COc1cccc(NC(=O)c2ccc(-c3ccccc3[N+](=O)[O-])o2)c1	none
Cc1ccc(NC(=O)C(=O)NN=C2CCCC2)cc1C	none (no result: INS promoter inh)
COc1ccc(Cc2nnc(NC(=O)c3cccs3)s2)cc1OC	none
O=C(COc1ccc(Cl)cc1)NCCN1CCCCC1	HMGR II inh 10 (no result: Insulin prom up)
Cc1ccc(NC(=O)COC(=O)CN2C(=O)C3CCCCC3C2=O)cc1S(=O)(=O)N1CCOCC1 (centres undefined)	none
CCCCn1c(=O)c2ccccc2c2ccccc2c1=O	HMGR II inh 32
Cc1nn(C)c(C)c1CNC(=O)/C=C/c1ccccc1F	INS promoter inh 71
CC(C)NC(=O)/C(C#N)=C\c1ccc(N(C)C)o1	Insulin prom up 12
C/C(=N\NC(=O)c1cccc(N/N=C(\C)c2ccco2)c1)c1ccco1	INS promoter inh 82
Cc1nnc(SCC(=O)c2ccc(Cl)cc2)s1	INS promoter inh 71
CCN(CC)c1ccc(/C=C(/C#N)C(=O)NC(C)C)o1	HSV replic up inconclusive (no result: INS promoter inh, Insulin prom up)
COC(=O)c1cc(-c2ccc(Cl)cc2)n[nH]1	none (no result: INS promoter inh)
O=C(CCc1nnc(CCCCc2ccccc2)o1)N1CCC(N2CCCC2)CC1	none (no result: Insulin prom up)
Cn1c(SCC(=O)N2CCCC2=O)nnc1-c1ccccc1F	HMGR II inh 19
COc1cc(N=Nc2cccc(S(N)(=O)=O)c2)c2ccccc2c1N	HSV replic up inconclusive, Insulin prom up 5.9 (no result: INS promoter inh, HMGR II inh)
CCCn1c(=S)[nH]c2ccccc2c1=O	HMGR II inh 15 (no result: INS promoter inh)
N#CCCN1CCNCC1	INS promoter inh 68
C=CCNC(=O)C1CC2Cn3c(nc4cc5ccccc5cc43)C2N1C (centres undefined)	Insulin prom up 4.4 (no result: INS promoter inh, HMGR II inh)
COC(=O)c1ccc(OCC(=O)Nc2ccsc2C(=O)OC)cc1	HMGR II inh 12 (no result: INS promoter inh)
CCC(CC)NC(=O)c1cccc(Br)c1	INS promoter inh 88
O=C(N/N=C/c1ccc(Cl)cc1Cl)C(=O)NC1CC1	none (no result: INS promoter inh)
CC(NC(=O)c1ccccc1N)c1ccccc1 (centres undefined)	none
COCc1cc(C)n(CC(=O)Nc2ccccc2OC)c(=O)c1C#N	none (no result: INS promoter inh, Insulin prom up)
CC(=O)N1N=C(c2cccs2)CC1c1ccc(C)o1 (centres undefined)	INS promoter inh 82
Cc1ccc(-c2noc(CSc3nnc(Cc4ccccc4)n3-c3ccc(Cl)cc3)n2)cc1	HMGR II inh 18 (no result: Insulin prom up)
CCOC(=O)c1oc2c(c1C)/C(=N/O)CCC2	INS promoter inh 88 (no result: HSV replic up, Insulin prom up)
Cc1ccc(C)c(OCCCC(=O)O)c1	none
COc1ccc(CNC(=O)C2CC(c3cccc(OC)c3)=NO2)cc1 (centres undefined)	INS promoter inh 73
COc1ccc(NC(=O)c2oc3ccccc3c2NC(=O)C2CC2)cc1	HMGR II inh 11
COc1cc(C2NC(=O)NC(c3ccccc3)=C2C(C)=O)cc(Cl)c1OCC(=O)O (centres undefined)	HMGR II inh 14
COc1ccc(OC)c(NC(=O)NNC(=O)CCCOc2ccc(Cl)cc2C)c1	HMGR II inh 16 (no result: INS promoter inh)
O=[N+]([O-])c1cc(S(=O)(=O)N2CCCCCC2)ccc1Cl	none (no result: INS promoter inh)
CCN(CC)C(c1ccc(F)cc1)c1nnnn1CC1CCCO1 (centres undefined)	INS promoter inh 93
COc1ccc(N2C(=O)CCC2=O)cc1	none (no result: INS promoter inh, Insulin prom up)
O=C(COC(=O)c1cc(S(=O)(=O)N2CCCCC2)ccc1N1CCOCC1)NC1CCS(=O)(=O)C1 (centres undefined)	HMGR II inh 14 (no result: INS promoter inh)
CCOc1ccc(NC(=O)C2CCC(C)(C(=O)O)C2(C)C)cc1 (centres undefined)	Insulin prom up 3.6 (no result: INS promoter inh)
C/C(=N/O)c1ccc2c(c1)OCCOCCOc1cc(/C(C)=N/O)ccc1OCCOCCO2	none
COc1ccc(-n2nnnc2SCC(=O)c2ccc3c(c2)OCCO3)cc1	INS promoter inh 79 (no result: Insulin prom up)
Cc1ccc(N2CCN(CC(O)COc3cccc4ccccc34)CC2)cc1 (centres undefined)	none (no result: INS promoter inh, HMGR II inh)
Cc1ccccc1CS(=O)(=O)c1nnc([C@H](CC(C)C)NC(=O)OC(C)(C)C)o1	none
CCOc1ccc(Br)cc1CC(=O)O	INS promoter inh 81 (no result: Insulin prom up)
O=C(O)CCCCCn1c(SCC(=O)c2ccc(O)c(O)c2)nc2ccsc2c1=O	HMGR II inh 13
CCOc1ccccc1N1CCN(Cc2cnc(-c3ccccc3)[nH]2)CC1	none (no result: INS promoter inh, HMGR II inh)
O=c1cc2oc3cc(O)c(O)cc3c(-c3ccccc3O)c-2cc1O	HSV replic up inconclusive, Insulin prom up 15 (no result: INS promoter inh, HMGR II inh)
CCOC(=O)C1CCN(CC(=O)Nc2c(C(=O)OC)[nH]c3cccc(Cl)c23)CC1	none
Cc1ccnc2nc(C(=O)OCC(=O)NCCc3ccccc3)nn12	INS promoter inh 73
O=C(Nc1ccc(C2=NCCN2)cc1)c1ccc(C(=O)Nc2ccc(C3=NCCN3)cc2)c([N+](=O)[O-])c1	none (no result: INS promoter inh, HMGR II inh)
Cn1nc(C(=O)NCc2ccco2)c2ccccc2c1=O	INS promoter inh 62
COc1cccc(C2=NOC(C(=O)NCc3ccc(F)cc3)C2)c1 (centres undefined)	none (no result: HSV replic up)
CN(C)CCNC(=O)c1ccc(Sc2ccc(Br)cc2)c([N+](=O)[O-])c1	none (no result: INS promoter inh)
O=P(COCCCCCOCP(=O)(c1ccccc1)c1ccccc1)(c1ccccc1)c1ccccc1	none (no result: Insulin prom up)
CCCCn1c(=O)[nH]c2nc3cc(N)ccc3nc2c1=O	Insulin prom up 4.8 (no result: INS promoter inh, HSV replic up)
COc1ccc(-c2cc(N3C(=O)Nc4ccccc4N3O)n[nH]2)cc1	none (no result: INS promoter inh)
COC(=O)CSC1=NS(=O)(=O)c2ccccc21	none
COc1cccc(NC(=O)c2oc3ccccc3c2NC(=O)C2CC2)c1	none
Cc1cc(/C=C2/SC(=O)NC2=O)c(C)n1-c1ccc(N2CCOCC2)cc1	none
CC(C)C1S/C(=N/N=C/c2ccco2)NC1=O (centres undefined)	Insulin prom up 3.2
CN(C)c1ccc(S(=O)(=O)c2ccc(Cl)cc2)cc1	INS promoter inh 74 (no result: HSV replic up)
O=C(NCCN1CCCC1)C1(S(=O)(=O)c2ccc(Cl)cc2)CC1	Insulin prom up 3.1
O=C(c1cc2ccccc2oc1=O)N1CCN(c2ccccn2)CC1	none (no result: INS promoter inh)
Cn1nnnc1SCC(=O)c1ccc(Br)s1	none
C(=C\c1ccc2ccccc2n1)/c1ccccc1	none (no result: INS promoter inh, HMGR II inh)
CCOC(=O)c1sc2nc(C)cc(C)c2c1N	INS promoter inh 77
CC(NC(=O)c1cc(=O)[nH]c2ccccc12)c1ccccc1 (centres undefined)	HMGR II inh 12
